Values joined by “and” are separate entries in the source; they are usually repeats but may differ in a detail not shown here. Equal entries are not always repeated. Results filed as inconclusive are left out. Active and inactive are the calls of the source. Unless noted, the call rests on the fitted dose curve; in most records, active means well fitted curve in the direction sought with a large enough effect; inconclusive means small, poorly fitted or top-dose-only effect, or another doubt; inactive means no such curve, though single readings can be large; an effect the other way counts as inactive or inconclusive.
Key:
[1] = AP1 Signaling Pathway (AID 357; active means well fitted curve in either direction with a large enough effect, not every such curve was filed as active;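 further: ME-180 reporter cells stimulated with EGF at its EC50 level; on the % scale 0 is the no-effect control and ±100 the full control effect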)
Procedure, shortened: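 Beta-lactamase reporter under AP-1 response element, ME-180 background. Stimulus: EC50 EGF. Compound exposure 5 h, 37 °C. Detection: CCF4, 2.5 h RT, 460/530 nm. Values: AC50 from titration.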

[2] = target: Cytochrome P450 1A2 (Homo sapiens) (UniProt P05177); test: p450-cyp1a2 (AID 410; calls by dose curve; further: potency means the concentration at half of the fitted maximal effect)
Procedure, shortened: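 O-Demethylation of luciferin 6' methyl ether by human CYP1A2 is monitored as luciferase luminescence. Substrate sits at Km (100uM); enzyme is 20nM. Values are scaled to 57 uM furafylline as maximal inhibition.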

[3] = NFAT Signaling Pathway (AID 444; active means well fitted curve in either direction with a large enough effect, not every such curve was filed as active;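 further: carbachol stimulus at about its EC50 of 1 µM final; on the % scale 0 is the no-effect control and ±100 the full control effect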); conditions: Jurkat NFAT-bla M1, carbachol, beta-lactamase ratio, 5 h; at 17.2 µM (top of the series)
Procedure, shortened: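 Jurkat cells carrying an NFAT-driven β-lactamase reporter and co-transfected muscarinic M1 receptor were treated with compound plus carbachol (1 uM final, an EC50 level) for 5 h at 37 °C. CCF4 loading followed for 1 h at RT; 460/530 nm ratio gave %activity.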

[4] = target: Glucocorticoid receptor (Homo sapiens) (UniProt P04150); test: GR-GFP Redistribution (AID 450;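 active means compounds whose dose series gives a full or clear partial fitted curve of increased nuclear translocation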; further: potency means the concentration at half of the fitted maximal effect); conditions: U2OS GR-GFP nuclear translocation, laser cytometry, 2 h
[5] = target: Glucocorticoid receptor (Homo sapiens) (UniProt P04150); test: GR-EFC Redistribution (AID 451; calls by dose curve; further: potency means the concentration at half of the fitted maximal effect); conditions: CHO-K1 GR-EFC translocation, beta-gal luminescence, 2 h
Procedure, shortened: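 CHO-K1 cells stably expressing nuclear-localized β-gal enzyme acceptor and GR fused C-terminally to the enzyme donor fragment; ligand-driven nuclear translocation restores β-gal by complementation. Compounds titrated up to 46 uM final, 2 h at 37 °C; luminescence read.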

[6] = target: Mitogen-activated protein kinase 10 (Mus musculus) (UniProt Q61831); test: JNK3 AlphaScreen Assay (AID 530; active means well fitted curve in either direction with a large enough effect, not every such curve was filed as active;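 further: kinase came from lysate of stimulated human HepG2 cells; signal reports phosphorylation of biotinylated GST-cJun 1-79 at Ser73 with 10 µM ATP; on the % scale 0 is the no-effect control and ±100 the full control effect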)
Procedure, shortened: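 Phosphorylation of biotinylated GST-cJun(1-79) at Ser73 is measured by AlphaScreen proximity luminescence. Enzyme is JNK3 in HepG2 lysates activated with interleukin-1beta and tumor necrosis factor alpha; ATP is 10 uM final.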

[7] = target: Cytochrome P450 3A4 (Homo sapiens) (UniProt P08684); test: qHTS Assay for Inhibitors and Substrates of Cytochrome P450 3A4 (AID 884); further: on the % scale 0 is the no-effect control and ±100 the full control effect; nearly all actives have a fitted effect of over 50% in size
Procedure, shortened: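 Luminescent readout of luciferin produced by CYP3A4 (20 nM) dealkylation of Luciferin-PPXE, 25 uM (its KM). NADPH-driven reaction ran 60 min at RT after 10 min compound preincubation; data scaled to 57 uM ketoconazole as 100% inhibition.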

[8] = target: Cytochrome P450 3A4 (Homo sapiens) (UniProt P08684); test: qHTS Assay for Activators of Cytochrome P450 3A4 (AID 885); further: nearly all actives have a fitted effect of over 65% in size
Procedure, shortened: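 Luminescent readout of luciferin formed from 25 uM Luciferin-PPXE (KM level) by 20 nM CYP3A4 in 200 mM KPO4, with 60 min NADPH-driven reaction at room temperature after 10 min compound exposure. Ketoconazole (57 uM) defined 100% inhibition.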

[9] = target: Cytochrome P450 2D6 (Homo sapiens) (UniProt P10635); test: qHTS Assay for Inhibitors and Substrates of Cytochrome P450 2D6 (AID 891); further: potency means the concentration at half of the fitted maximal effect; nearly all actives have a fitted effect of over 60% in size
Procedure, shortened: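 Luminescent read-out of luciferin formed by 5 nM human CYP2D6 demethylating 30 uM Luciferin-ME EGE (Km level) over 60 min at room temperature after NADPH regeneration addition. Data normalized to full inhibition by 1.43 uM quinidine.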

[10] = Confirmation and Secondary Assay for Modulators of Hemoglobin Beta Chain Splicing at IVS2 654 locus (AID 910);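 further: per-well total GFP intensity by laser scanning cytometry after 2-day treatment; % of control where 0% means no effect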
Procedure, shortened: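 HeLa cells stably carrying EGFP interrupted by mutant beta-globin IVS2-654 intron (CMV-driven) were treated with compound for 2 days at 37C; corrected splicing was scored as total peak GFP intensity per well (488 nm excitation, 500-520 nm emission).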

[11] = qHTS Assay for Identification of Small Molecule Agonists for Hypoxia Response Element Signaling Pathway (AID 914; active means well fitted activation curve with a large enough effect in the signal ratio, with a control signal flat, not every such curve was filed as active; the % refers to the signal ratio; further: potency means the concentration at half of the fitted maximal effect); conditions: ME-180 HRE-bla reporter, beta-lactamase ratio, CoCl2, 17 h; activation: stronger effect = higher value
Procedure, shortened: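 ME-180 cells carrying an HRE-driven beta-lactamase reporter were treated with compounds in a titration series plus an EC50 level of CoCl2 for 17 h at 37 degrees Celsius; CCF4 readout as the 460nm/530nm ratio gave AC50 values.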

[12] = Confirmation and Secondary Assay for Modulators of Hemoglobin Beta Chain Splicing at IVS2 705 locus (AID 930);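 further: HeLa cells stably expressing the EGFP-705 splicing reporter; % of control where 0% means no effect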
Procedure, shortened: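 HeLa cells stably carrying EGFP interrupted by mutant beta-globin IVS2-705 intron (CMV-driven) were seeded at 500 cells/well, treated next day with compound for 2 days at 37C; corrected splicing restores EGFP, read as total peak GFP intensity per well.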

[13] = qHTS Assay for Lipid Storage Modulators (AID 1519; calls by dose curve); conditions: Drosophila S3 cells, BODIPY lipid droplet/cell ratio, laser cytometry, cells loaded with oleic acid
Procedure, shortened: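 Cells seeded at 5,000 per well were treated with compounds over a concentration series and loaded with oleic acid (400 uM, as added). Lipid droplet fluorescence (488 nm excitation, 500-530 nm channel) was read by laser-scanning cytometry and normalized to 20 uM Triacsin C.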

[14] = target: Ubiquitin carboxyl-terminal hydrolase 1 (Homo sapiens) (UniProt O94782); test: Inhibitors of USP1/UAF1: Pilot qHTS (AID 504865);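 further: rhodamine fluorescence freed from ubiquitin-rhodamine substrate followed over time; top concentration of the series differs between compounds; on the % scale 0 is the no-effect control and ±100 the full control effect; nearly all actives have a fitted effect of over 35% in size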
Procedure, shortened: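 USP1/UAF1 complex (1nM) preincubated with compound 15 min at room temperature, then Ub-Rho substrate (150nM final) added. Fluorescence read kinetically at 480/540 nm, 6 reads every 60 seconds. Buffer: 50mM HEPES pH 7.8, 0.5mM EDTA, 0.1 mg/ml BSA, 1mM TCEP, 0.01% Tween-20.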

[15] = target: DNA dC->dU-editing enzyme APOBEC-3G (Homo sapiens) (UniProt Q9HC16); test: qHTS for inhibitors of Vif-A3G interactions: Validation (AID 588379); further: 0% is about no effect
Procedure, shortened: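 Yellow fluorescence (Ex 488, Em 500-530) of Vif-coexpressing HeLa A3G-eYFP cells, scanned by Acumen cytometer, reports blocked A3G degradation. Cells plated at 700/well overnight at 37 deg C before compound addition, then a further overnight compound incubation at 37 deg C.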

[16] = system: Zika virus NS2B-NS3 protease; test: Primary screen GU AMC qHTS for Zika virus inhibitors (AID 1347154); further: potency means the concentration at half of the fitted maximal effect; nearly all actives have a fitted effect of over 70% in size
Procedure, shortened: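 Unlinked Zika NS2B hydrophilic domain/NS3 protease domain noncovalent complex (25 nM final) in 10 mM Tris-HCl pH 8.0, 0.01% Tween 20, with AMC peptide substrate. Fluorescence (ex 340, em 450 nm) change over 15 min, room temperature; percent inhibition fitted to 4-parameter Hill equation.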

[17] = system: Zika virus NS2B-NS3 protease (linked construct); test: Primary screen NINDS Rhodamine qHTS for Zika virus inhibitors (AID 1347160); further: on the % scale 0 is the no-effect control and ±100 the full control effect; nearly all actives have a fitted effect of over 55% in size
Procedure, shortened: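 Rhodamine110-peptide cleavage (1.5 µM substrate) by 25 nM linked NS2B-NS3 enzyme at pH 8.0 (Tris, Tween 20), after 15 min RT preincubation with compounds; 15-min fluorescence change normalized to controls and Hill-fitted.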

[18] = U-118MG Cancer Cell Toxicity qHTS against the NCATS CANVASS Library (AID 1347351); further: on the % scale 0 is the no-effect control and ±100 the full control effect
Procedure, shortened: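 Cells were seeded at 1000 per well, allowed 4 h at 37 degrees C/5% CO2, then pin-treated with an 11-point compound series. After 72 h, viability was read as CellTiter-Glo luminescence following 15min at room temperature.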

[19] = A2780 Cisplatin Sensitive Ovarian Cancer Cell Toxicity qHTS against the NCATS CANVASS Library (AID 1347353); further: nearly all actives have a fitted effect of over 60% in size
Procedure, shortened: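 Cells are plated at 750 per well and rest for 4 hours. Compounds are added across eleven concentrations, and incubated 72 hours before ATP is quantified by luminescence.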

[20] = UWB1.289-WTBRCA1 Cancer Cell Toxicity qHTS against the NCATS CANVASS Library (AID 1347354); further: on the % scale 0 is the no-effect control and ±100 the full control effect
Procedure, shortened: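 First, 1000 cells go into each well and rest for 4 hours. Next, an 11-point dilution range is pinned in. Plates then incubate 72 hours before CellTiter-Glo addition and luminescence reading.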

[21] = HPAF-II 24hr Apoptosis Induction qHTS against the NCATS CANVASS Library (AID 1347356); further: 0% is about no effect
Procedure, shortened: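 Cells seeded at 500 per well, then compounds pin-transferred in an 11-point concentration series. After 24 hours at 37 degrees C, Caspase-Glo 3/7 was added and luminescence measured following 15 min at room temperature.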

[22] = HEK293 18hr Apoptosis Induction qHTS against the NCATS CANVASS Library (AID 1347357); further: 0% is about no effect
Procedure, shortened: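 HEK293 cells (500 per well, DMEM with 10% FBS) were treated with natural products, incubated 18 hours at 37 degrees C, then caspase-3/7 activity was read by Caspase-Glo luminescence after 15 min at room temperature.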

Glucocorticoid receptor (Homo sapiens), sequence (P04150 whole entry, looked up, the tested form may be a part): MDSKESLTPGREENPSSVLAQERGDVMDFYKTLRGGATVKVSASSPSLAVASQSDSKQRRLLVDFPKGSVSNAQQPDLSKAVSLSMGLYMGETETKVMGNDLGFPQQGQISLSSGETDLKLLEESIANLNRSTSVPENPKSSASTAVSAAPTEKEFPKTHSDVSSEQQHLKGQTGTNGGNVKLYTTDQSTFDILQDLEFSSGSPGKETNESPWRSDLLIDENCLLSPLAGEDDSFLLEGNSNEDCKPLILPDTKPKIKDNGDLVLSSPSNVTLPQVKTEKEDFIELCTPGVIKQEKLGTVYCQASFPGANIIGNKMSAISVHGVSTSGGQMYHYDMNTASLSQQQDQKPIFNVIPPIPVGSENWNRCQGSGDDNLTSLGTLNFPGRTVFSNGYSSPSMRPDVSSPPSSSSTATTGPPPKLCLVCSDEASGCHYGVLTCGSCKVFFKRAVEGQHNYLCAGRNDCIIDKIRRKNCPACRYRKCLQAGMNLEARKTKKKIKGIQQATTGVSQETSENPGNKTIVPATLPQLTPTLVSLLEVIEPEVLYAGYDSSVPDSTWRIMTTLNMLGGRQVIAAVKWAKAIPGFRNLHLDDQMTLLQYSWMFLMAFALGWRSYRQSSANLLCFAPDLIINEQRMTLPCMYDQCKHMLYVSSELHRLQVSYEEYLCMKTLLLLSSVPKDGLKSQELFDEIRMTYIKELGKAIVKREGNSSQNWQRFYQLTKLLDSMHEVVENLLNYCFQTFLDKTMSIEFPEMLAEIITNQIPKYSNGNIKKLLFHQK
Cytochrome P450 3A4 (Homo sapiens), sequence (P08684 whole entry, looked up): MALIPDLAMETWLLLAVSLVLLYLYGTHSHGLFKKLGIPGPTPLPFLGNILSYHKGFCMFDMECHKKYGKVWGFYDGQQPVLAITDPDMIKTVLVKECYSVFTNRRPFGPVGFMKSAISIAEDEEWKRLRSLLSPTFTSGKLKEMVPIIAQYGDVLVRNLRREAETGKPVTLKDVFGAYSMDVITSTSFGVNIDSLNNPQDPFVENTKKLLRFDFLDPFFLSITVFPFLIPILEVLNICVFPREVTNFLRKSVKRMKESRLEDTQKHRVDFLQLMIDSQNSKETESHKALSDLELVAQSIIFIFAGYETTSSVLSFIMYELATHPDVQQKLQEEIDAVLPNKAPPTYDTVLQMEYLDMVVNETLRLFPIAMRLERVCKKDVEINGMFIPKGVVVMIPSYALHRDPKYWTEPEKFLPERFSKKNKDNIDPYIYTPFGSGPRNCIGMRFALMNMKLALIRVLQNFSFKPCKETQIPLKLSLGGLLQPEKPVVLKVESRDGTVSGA
Cytochrome P450 1A2 (Homo sapiens), sequence (P05177 whole entry, looked up): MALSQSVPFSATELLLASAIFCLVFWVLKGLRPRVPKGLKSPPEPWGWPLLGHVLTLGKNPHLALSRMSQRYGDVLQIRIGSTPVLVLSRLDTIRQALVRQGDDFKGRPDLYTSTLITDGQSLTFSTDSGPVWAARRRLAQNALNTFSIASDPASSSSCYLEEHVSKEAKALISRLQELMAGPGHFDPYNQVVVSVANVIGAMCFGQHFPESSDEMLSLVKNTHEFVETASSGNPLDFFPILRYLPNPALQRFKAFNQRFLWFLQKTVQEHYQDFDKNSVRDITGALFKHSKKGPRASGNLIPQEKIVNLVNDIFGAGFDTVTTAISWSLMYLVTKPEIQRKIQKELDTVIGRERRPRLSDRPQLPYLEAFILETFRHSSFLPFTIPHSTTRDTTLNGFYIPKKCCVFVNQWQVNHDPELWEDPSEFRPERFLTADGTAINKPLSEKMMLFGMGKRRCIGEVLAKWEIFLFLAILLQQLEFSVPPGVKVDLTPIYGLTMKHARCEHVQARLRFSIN
Cytochrome P450 2D6 (Homo sapiens), sequence (P10635 whole entry, looked up): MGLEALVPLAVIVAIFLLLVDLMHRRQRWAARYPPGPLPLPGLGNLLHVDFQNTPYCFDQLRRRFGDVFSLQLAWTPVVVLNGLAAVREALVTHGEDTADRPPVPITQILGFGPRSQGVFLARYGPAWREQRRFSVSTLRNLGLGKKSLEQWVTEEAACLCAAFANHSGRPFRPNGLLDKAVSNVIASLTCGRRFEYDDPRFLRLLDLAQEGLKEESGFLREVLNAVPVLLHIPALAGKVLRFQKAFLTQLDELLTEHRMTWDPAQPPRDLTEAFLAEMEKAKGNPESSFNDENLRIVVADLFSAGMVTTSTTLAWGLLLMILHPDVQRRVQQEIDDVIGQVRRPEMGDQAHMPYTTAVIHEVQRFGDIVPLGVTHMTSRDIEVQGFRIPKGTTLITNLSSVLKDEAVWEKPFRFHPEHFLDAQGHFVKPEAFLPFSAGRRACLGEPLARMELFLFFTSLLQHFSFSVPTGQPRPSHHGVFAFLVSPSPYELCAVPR
DNA dC->dU-editing enzyme APOBEC-3G (Homo sapiens), sequence (Q9HC16 whole entry, looked up): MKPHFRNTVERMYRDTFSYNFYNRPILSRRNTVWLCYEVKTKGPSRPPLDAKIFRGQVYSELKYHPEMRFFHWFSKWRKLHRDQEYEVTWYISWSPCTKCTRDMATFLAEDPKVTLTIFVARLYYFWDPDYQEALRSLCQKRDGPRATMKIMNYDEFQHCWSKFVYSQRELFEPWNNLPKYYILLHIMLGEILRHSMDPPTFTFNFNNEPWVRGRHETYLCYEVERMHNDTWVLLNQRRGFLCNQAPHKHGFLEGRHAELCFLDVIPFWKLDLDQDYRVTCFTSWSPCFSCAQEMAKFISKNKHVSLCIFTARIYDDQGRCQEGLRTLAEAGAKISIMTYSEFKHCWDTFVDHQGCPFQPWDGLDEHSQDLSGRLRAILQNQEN
Ubiquitin carboxyl-terminal hydrolase 1 (Homo sapiens), sequence (O94782 whole entry, looked up): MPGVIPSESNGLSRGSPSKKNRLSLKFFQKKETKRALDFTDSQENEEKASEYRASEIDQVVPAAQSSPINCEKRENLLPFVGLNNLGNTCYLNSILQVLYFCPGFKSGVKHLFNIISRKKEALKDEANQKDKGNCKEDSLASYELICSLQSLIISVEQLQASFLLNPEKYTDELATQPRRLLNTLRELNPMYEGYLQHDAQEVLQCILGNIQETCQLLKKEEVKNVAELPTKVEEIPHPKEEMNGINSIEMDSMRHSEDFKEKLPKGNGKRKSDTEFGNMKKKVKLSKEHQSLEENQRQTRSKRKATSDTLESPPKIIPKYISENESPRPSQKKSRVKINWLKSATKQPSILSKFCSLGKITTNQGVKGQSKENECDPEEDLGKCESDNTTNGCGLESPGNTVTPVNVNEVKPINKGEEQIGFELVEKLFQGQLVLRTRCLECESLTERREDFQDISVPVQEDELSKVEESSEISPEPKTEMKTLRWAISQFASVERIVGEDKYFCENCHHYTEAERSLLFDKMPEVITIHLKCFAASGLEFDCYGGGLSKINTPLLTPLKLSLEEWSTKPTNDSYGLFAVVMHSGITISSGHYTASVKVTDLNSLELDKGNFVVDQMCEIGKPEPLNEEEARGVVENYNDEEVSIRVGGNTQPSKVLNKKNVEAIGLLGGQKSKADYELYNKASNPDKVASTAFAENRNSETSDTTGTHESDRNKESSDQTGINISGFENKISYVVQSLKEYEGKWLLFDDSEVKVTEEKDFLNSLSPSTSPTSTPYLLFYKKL

COc1ccc2c3c([nH]c2c1)C(C)=NCC3
2.64%: max response ([13]; measured here: lipid channel max response)
inactive: outcome [1] | activity change, negative = inhibition [3] -3.75% | Potency [4] > 20.6 µM and > 46 µM | Potency [5] > 20.6 µM and > 46 µM | outcome [6] | Potency [7] | Potency [8] | Potency [10] | outcome [12] | activity change, negative = inhibition ([13]; at 25.7 µM (top of the series)) 1.66% | Potency [14] | Potency [15] | Potency [17] | Potency [18] | Potency [19] | Potency [20] | outcome [21] | Potency [22]
active: Potency [2] 794 nM and 251 nM | Potency [9] 3.98 µM | Potency [11] 10 µM | Potency [16] 21.2 µM
0.146%: max response ([13]; measured here: cell count channel max response)
